# Data published in PubChem BioAssay (NCI).
# This is part of a sample that, as a whole, favours compounds with a hit. Of some 83,000 tested, about 20% had one in any assay.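 Method: cells in 96-well plates; compound added at one concentration; 48 h incubation; percent growth measured; values under 10 scored active.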 Unmarked numbers belong to inactive results. Active and inactive are the calls of the source.
# Legend:
# Experiment in all cases: NCI-60 one-dose screen, 48 h (100 = growth as untreated, 0 = no growth, -100 = all killed)
# Conditions in all cases: 10 µM unless noted
# DU-145 prostate = test system: DU-145 prostate
# K-562 leukemia = test system: K-562 leukemia
# MALME-3M melanoma = test system: MALME-3M melanoma
# MDA-MB-231 breast = test system: MDA-MB-231 breast
# RXF 393 renal = test system: RXF 393 renal
# SF-268 CNS = test system: SF-268 CNS
# SF-295 CNS = test system: SF-295 CNS
# SF-539 CNS = test system: SF-539 CNS
# UACC-257 melanoma = test system: UACC-257 melanoma
# M14 melanoma = test system: M14 melanoma
# HCT-15 colon = test system: HCT-15 colon
# HT29 colon = test system: HT29 colon
# SNB-75 CNS = test system: SNB-75 CNS
# SNB-19 CNS = test system: SNB-19 CNS
# U251 CNS = test system: U251 CNS
# PC-3 prostate = test system: PC-3 prostate
# SK-MEL-5 melanoma = test system: SK-MEL-5 melanoma
# UACC-62 melanoma = test system: UACC-62 melanoma
# LOX IMVI melanoma = test system: LOX IMVI melanoma
# SK-MEL-28 melanoma = test system: SK-MEL-28 melanoma
SMILES,growth (DU-145 prostate),growth (K-562 leukemia),growth (MALME-3M melanoma),growth (MDA-MB-231 breast),growth (RXF 393 renal),growth (SF-268 CNS),growth (SF-295 CNS),growth (SF-539 CNS),growth (UACC-257 melanoma),growth (M14 melanoma),growth (HCT-15 colon),growth (HT29 colon),growth (SNB-75 CNS),growth (SNB-19 CNS),growth (U251 CNS),growth (PC-3 prostate),growth (SK-MEL-5 melanoma),growth (UACC-62 melanoma),growth (LOX IMVI melanoma),growth (SK-MEL-28 melanoma)
CN(C)CCC=C1c2ccccc2C(C)(C)c2ccccc21,35.9%,32.7%,78.9%,75%,66.4%,95.9%,67.2%,61.2%,24.2%,11.6%,83.9%,30.5%,79.3%,86.1%,78.9%,55.5%,64.3%,71.2%,69.6%,54.5%
Cc1cc(NCc2cc(Nc3ccnc4cc(Cl)ccc34)ccc2F)nc(N2CCSCC2)n1,23.6%,-24.9% (active),-30.7% (active),-8.18% (active),-5.98% (active),38.8%,-57.3% (active),-72.2% (active),17.6%,-51.6% (active),1.94% (active),-27.3% (active),-31.7% (active),42.9%,-71.4% (active),26.6%,-13.8% (active),-54.4% (active),-89.2% (active),-64.3% (active)
COC(=O)[C@H](CSC)N(C)C(=O)[C@@H]1CSSC[C@@H](NC(=O)c2nc3ccccc3cc2O)C(=O)NCC(=O)N1C,77.6%,48.8%,96.7%,81.3%,101%,79.2%,114%,87.2%,76.1%,46.2%,99.1%,76.1%,132%,92.7%,91.2%,72.7%,38%,60%,48.3%,83.4%
N#Cc1c2c(nn(-c3ccccc3)c1=O)C(O)=C([N+](=O)[O-])C(c1ccccc1)C2 (stereo not given),26.2%,41%,86.1%,71.1%,49.7%,88%,98.9%,83%,87.7%,86.1%,54.7%,94.1%,90.6%,84.2%,57.7%,80.5%,92.9%,84.6%,17.9%,96.4%
CCCCCCCC/C=C\CCCCCCCCOc1ccccc1CC(=O)NCC[N+](C)(C)C,80.1%,54.6%,89.8%,72.9%,16.6%,65.9%,63.8%,77.5%,88.9%,57.4%,56.6%,33.4%,45.9%,25.3%,12.7%,4.4% (active),74.7%,66.5%,74.1%,88.8%
O=C(Nc1ccc(Cl)cc1)Nc1ccc(Cl)c(C(F)(F)F)c1,20.2%,-10.2% (active),-30.7% (active),-4.47% (active),33.6%,21.3%,-28.2% (active),4.38% (active),2.84% (active),11.8%,8.11% (active),18.9%,41.3%,13%,4.41% (active),-8.98% (active),-13.3% (active),23.9%,3.49% (active),19.1%
Cn1ccc2c(c1=O)C(=O)c1nccc3c1c-2nc1ccccc13,-88.3% (active),-46.6% (active),89.3%,-85.5% (active),40.8%,-69.2% (active),-66% (active),-28.9% (active),108%,82.9%,-61.4% (active),-76.7% (active),60.2%,-74.4% (active),-92.9% (active),-44.8% (active),95%,91.7%,-98.4% (active),106%
COc1cccc(-c2nn(-c3ccccc3)cc2-c2ccnc(NCCNC(=O)Nc3ccc(Cl)c(Cl)c3)c2)c1,2.24% (active),2.28% (active),25.3%,-22.9% (active),-9.27% (active),9.11% (active),2.94% (active),-0.925% (active),16%,-36.8% (active),7.83% (active),-20.5% (active),-1.39% (active),28.9%,-11.6% (active),4.19% (active),3.01% (active),-14.2% (active),-68.8% (active),16.1%
CN(C)CCCn1c(=O)c2ccccc2c2ccccc21,44.1%,88.1%,100%,67%,74.7%,68.2%,83.3%,85.6%,93.8%,87.8%,64.7%,50%,85.9%,73.4%,87.9%,70%,79.7%,82.2%,56.5%,103%
Cc1ccc(N2CCN(C(=S)c3cccs3)CC2)cc1,108%,89.1%,100%,97.1%,111%,107%,103%,101%,101%,103%,96.3%,90.9%,94.3%,100%,96.3%,92.9%,95.2%,90.1%,116%,102%
O=C1/C(=C/c2ccccc2)CCc2nc3ccccc3c(/C=C/c3ccc(Cl)cc3)c21,98.1%,82%,105%,86.6%,96.3%,87.5%,96.3%,99.3%,82.8%,86.6%,69.4%,81.3%,76.5%,96.3%,93.2%,79.6%,89.8%,73%,84.7%,91.8%
CNS(=O)(=O)c1n[nH]nc1-c1cc(C(C)(C)C)c(O)c(C(C)(C)C)c1,110%,98.7%,88.3%,103%,114%,99.3%,92.4%,99.4%,84.7%,95.9%,95.3%,108%,80.5%,107%,95.5%,97.2%,94.2%,100%,101%,105%
C=C(C)[C@@H]1CC[C@]2(C(=O)NC3CCCCC3)CC[C@]3(C)[C@H](CC[C@@H]4[C@@]5(C)CCCNC(C)(C)[C@@H]5CC[C@]43C)[C@@H]12,59%,-8.4% (active),-6.88% (active),52.7%,56.6%,78.4%,96.9%,63.4%,-9.57% (active),-52.3% (active),-26.8% (active),2.51% (active),93.9%,84.3%,14.9%,49.7%,6.77% (active),11.7%,-91.8% (active),56.6%
N#Cc1c(N2CCNCC2)nc2sc3cc(Cl)c(Cl)cc3n2c1=N,122%,77.4%,119%,84.1%,19.1%,117%,113%,86.1%,124%,106%,122%,98.7%,62.2%,98.5%,107%,94.2%,89.9%,82.6%,93.5%,120%
